{
  "source": "PubChem BioAssay (NCI)",
  "note": "The panel holds about 83,000 compounds, 20% with a hit somewhere; the sample as a whole holds those more often.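 48-hour exposure, single concentration, 96-well plates; percent growth endpoint where 0 means no net growth. Active: below 10.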 Unmarked numbers belong to inactive results. Calls of active or inactive are those of the source.",
  "data": [
    {"tested_on": "MDA-MB-468 breast", "test": "NCI-60 one-dose screen, 48 h (100 = growth as untreated, 0 = no growth, -100 = all killed)", "conditions": "10 µM unless noted", "values": [
      {"smiles": "Cn1cc(-c2csc(-c3c[nH]c4ccc(F)cc34)n2)c2cnccc21", "growth": "-49.6% (active)"},
      {"smiles": "CS(=O)(=O)c1c(Nc2ccccc2)n[nH]c1N", "growth": "110%"},
      {"smiles": "O=C1Nc2cc(Cl)ccc2/C1=C\\c1ccc(OCc2ccccc2)cc1", "growth": "98.5%"},
      {"smiles": "Cc1ccc(C[P+](c2ccccc2)(c2ccccc2)c2ccccc2)cc1", "growth": "-12.9% (active)"},
      {"smiles": "Cn1cc(-c2nonc2-c2c[nH]c3ccc(F)cc23)c2cc(Br)ccc21", "growth": "58.7%"},
      {"smiles": "COc1cc2c3c(c4c5ccccc5[nH]c4c2c(OC)c1OC)C(=O)N(CCN1CCOCC1)C3=O", "growth": "65.7%"},
      {"smiles": "O=C(CC(NC(=O)OCc1ccccc1)C(=O)OCc1ccccc1)OCc1ccccc1", "note": "(stereo unspecified)", "growth": "112%"},
      {"smiles": "COc1ccc(CN2CCCC(C(=O)c3ccc(C(F)(F)F)cc3)C2)c(O)c1", "note": "(stereo unspecified)", "growth": "12.9%"},
      {"smiles": "FC(F)(F)c1cccc(-c2cn3c(ccc4ccccc43)n2)c1", "growth": "104%"},
      {"smiles": "C=CCc1nc2ccccc2s1", "growth": "-14.5% (active)"},
      {"smiles": "O=S(=O)(NCCNc1cc(-c2cn(-c3ccccc3)nc2-c2ccccc2)ccn1)c1cccc2ccccc12", "growth": "36.6%"},
      {"smiles": "O=C1Nc2cc(OC(F)(F)F)ccc2Oc2ccc(-c3ccnc(N4CC[C@H](O)C4)c3)cc21", "growth": "-28.9% (active)"},
      {"smiles": "CCC1=C[C@]2(C3CC(=O)N(c4ccccc4)C3=O)CC(C(C)(C)C)C[C@@H]2[C@@H]2C(=O)N(c3ccccc3)C(=O)[C@H]12", "note": "(stereo partly specified)", "growth": "90.2%"},
      {"smiles": "c1ccc2c(-c3c4ccsc4cc4[nH]c5ccccc5c34)c[nH]c2c1", "growth": "15.7%"},
      {"smiles": "COc1ccc(/C=C2\\NC(=S)NC2=O)cc1", "growth": "102%"},
      {"smiles": "COc1ccc2c(c1)N(Cc1ccc(Cl)cc1)CCC2N1CCCC1=O", "note": "(stereo unspecified)", "growth": "42.3%"},
      {"smiles": "C=C1C(=O)O[C@H]2[C@H]1CC/C(COC(=O)/C=C\\C(=O)NCc1ccc(Cn3c(=O)sn(-c4ccc(OC)cc4)c3=O)cc1)=C\\CC[C@@]1(C)O[C@@H]21", "growth": "-81.7% (active)"},
      {"smiles": "O=c1c2cccc3c(N4CCCC4)ccc(c32)c2nc3ccccc3n12", "growth": "80.3%"},
      {"smiles": "COc1c(O)cc2oc3cc(O[C@@H]4OC(C)[C@@H](O)[C@H](O)C4O)c(CC=C(C)C)c(O)c3c(=O)c2c1CC=C(C)C", "note": "(stereo partly specified)", "growth": "82.5%"},
      {"smiles": "OCCn1cccn1", "growth": "103%"},
      {"smiles": "CN(C)c1ccc(/C=C/C(=O)c2ccc(NC(N)=O)cc2)cc1", "growth": "81%"},
      {"smiles": "O=C(OC[C@H]1O[C@H](OC(=O)c2cc(O)c(O)c(OC(=O)c3cc(O)c(O)c(O)c3)c2)[C@H](OC(=O)c2cc(O)c(O)c(OC(=O)c3cc(O)c(O)c(O)c3)c2)[C@@H](OC(=O)c2cc(O)c(O)c(OC(=O)c3cc(O)c(O)c(O)c3)c2)[C@@H]1OC(=O)c1cc(O)c(O)c(OC(=O)c2cc(O)c(O)c(O)c2)c1)c1cc(O)c(O)c(OC(=O)c2cc(O)c(O)c(O)c2)c1", "growth": "54.1%"},
      {"smiles": "Cc1nn(-c2ccc(-c3ccc(OC(F)(F)F)cc3)cc2)c2nc(Cc3ccccc3)nc(N)c12", "growth": "46%"},
      {"smiles": "CN(CCC(=O)c1ccccc1)CCC(=O)c1ccccc1", "growth": "73.4%"},
      {"smiles": "CC(=O)Nc1ccc2c(c1)Cc1c(F)cccc1-2", "growth": "8.46% (active)"},
      {"smiles": "N#C/C(=C\\c1ccc[nH]1)c1cc2ccccc2[nH]1", "growth": "-3.15% (active)"},
      {"smiles": "Cn1c(/C=C/[N+](=O)[O-])cc2ccccc21", "growth": "-36.6% (active)"},
      {"smiles": "CCC1=Cc2cc(OC)ccc2OC12C=Cc1cc(OC)ccc1O2", "note": "(stereo unspecified)", "growth": "69.6%"},
      {"smiles": "N#Cc1ccc(NC(=O)Nc2ccc(Cc3ccc(NC(=O)Nc4ccc(C#N)cc4)cc3)cc2)cc1", "growth": "-7.75% (active)"},
      {"smiles": "C[C@@]1(N2C(=O)OC[C@@H]2c2ccccc2)C(=O)N([C@H](CC(=O)N2CCC(N3CCCCC3)CC2)C(=O)NCc2cccc(C(F)(F)F)c2)[C@@H]1/C=C/c1ccccc1", "growth": "23.7%"},
      {"smiles": "O=C(OC(CO)C(=O)NC12CC3CC(CC(C3)C1)C2)c1ccc(Cl)cc1", "note": "(stereo unspecified)", "growth": "95.3%"},
      {"smiles": "C/C(=N/N)c1nnn(-c2ccc(Br)cc2)c1C", "growth": "94.8%"},
      {"smiles": "Cc1ccncc1C(N)=O", "growth": "93.8%"},
      {"smiles": "COc1ccc2c(c1)O/C(=C/c1ccc(OCC(=O)Nc3ccc(S(N)(=O)=O)cc3)cc1)C2=O", "growth": "86.3%"},
      {"smiles": "Oc1ccc(/C=N/N=C2c3ccccc3-c3ccccc32)c(O)c1", "growth": "-1.47% (active)"},
      {"smiles": "COC(=O)c1cnc2c(c1)Oc1ccc(Cl)cc1-c1cc(C)nn1-2", "growth": "92%"}
    ]}
  ]
}
